Shown are actives, neighbours in structure and some others; about 1.6% of the full set was active somewhere.
Jurkat viability = reduces viability or proliferation of Jurkat cells; Jurkat E6.1 viability, ATP luminescence, 48 h; inhibition, % at 4 µM; 1.2% of 56,000 active; AID 463;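 active = inhibition above the mean inhibition of all tested compounds plus 3 SD, cut at about 28% in these data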
SKBR3 24h inh = SK-BR-3 proliferation inhibitors. viability, % at 10 µM. 0.47% of 41,000 active. SK-BR-3 viability, CellTiter-Glo ATP luminescence, 24 h; hits give low values;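 active = viability at or below the median of all test compounds minus 3 SD, in both replicates if run twice, cut at about 45% in these data; inconclusive = duplicate replicates that disagree with each other; inactive = viability above that cutoff in every replicate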;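 also: 100% = median untreated cell wells and 0% = median positive control drug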
Cdc25B block = human M-phase inducer phosphatase 2 inhibition; 0.1% of 65,000 active; P30305; inhibition, %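 (compounds tested at 10 µM final in the well)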; recombinant Cdc25B, OMFP fluorescence Ex485/Em525; in the data active = inhibition above about 50%
mHtt clearance = mutant huntingtin protein clearance; HeLa Exon1htt(103Q)mCFP, aggregate imaging; zero = plate's median compound well; inhibition, % at 1.5 µM; 0.42% of 47,000 active;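 active = inhibition of aggregate fluorescence above about 70%, also judged a hit by eye on the cell image, limit read from the data, passing the limit was not always enough; inconclusive = no rule stated for this call; inactive = not judged a hit on image review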;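 also: cells exposed to compound for three days before fixation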
DUSP1 inh = human dual specificity phosphatase 1 inhibition; 0.15% of 65,000 active; AID 374; P28562; recombinant MKP-1, OMFP hydrolysis fluorescence; inhibition, %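 (compounds tested at a single concentration somewhere between 10 and 100 µM)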;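 active = inhibition above about 50%, limit read from the data; inconclusive = inhibition over screen mean plus 3 SD, below that limit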;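 also: 0% = DMSO max control wells and 100% = wells with enzyme stopped by NaOH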
Target sequence (P28562 whole entry, looked up): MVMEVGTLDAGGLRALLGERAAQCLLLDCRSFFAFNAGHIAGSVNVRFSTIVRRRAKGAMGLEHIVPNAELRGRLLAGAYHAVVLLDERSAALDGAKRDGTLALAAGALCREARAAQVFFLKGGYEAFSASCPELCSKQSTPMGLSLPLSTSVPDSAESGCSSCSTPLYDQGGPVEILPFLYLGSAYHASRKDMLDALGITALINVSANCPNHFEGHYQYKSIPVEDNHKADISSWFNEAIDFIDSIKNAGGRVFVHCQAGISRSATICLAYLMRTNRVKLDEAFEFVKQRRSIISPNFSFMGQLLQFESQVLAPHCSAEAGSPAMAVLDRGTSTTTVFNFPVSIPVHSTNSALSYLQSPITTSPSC
* = called active by the depositor.

What do the screens show for `CCCCCCc1nc2ccccc2c(=O)n1NC(=O)c1c(O)c2cccc3c2n(c1=O)CC3`?
mHtt clearance: 48.5

How did CC(C)[C@H](N)c1nnc(SC/C=C/c2ccccc2)o1 do in these assays?
mHtt clearance: -7.8

Results for CC(O)CNc1nc2c(c(=O)n(C)c(=O)n2C)n1Cc1cccc(Br)c1 (stereo not drawn) ?
Jurkat viability: 27.7*; SKBR3 24h inh: 86.3; Cdc25B block: 4.1; mHtt clearance: 1.8; DUSP1 inh: 5.1

What do the screens show for `O=C(C1CCN(S(=O)(=O)c2cccc3cccnc23)CC1)N1CCN(c2ccc(Cl)cc2)CC1`?
Jurkat viability: 38.0*; Cdc25B block: -10.7; DUSP1 inh: 34.9

How did O=C(COc1ccccc1)Nc1ccc(S(=O)(=O)N2CCOCC2)cc1 do in these assays?
Jurkat viability: -2.0; Cdc25B block: -3.0; mHtt clearance: -43.5; DUSP1 inh: 5.0

Results for CCOC(=O)C1=C(N)n2c(s/c(=C\c3ccco3)c2=O)=C(C(=O)OCC)C1c1ccco1 (stereo not drawn) ?
Jurkat viability: 60.7*; SKBR3 24h inh: 108.6; Cdc25B block: -8.5; mHtt clearance: 32.6; DUSP1 inh: -19.2

Results for COc1ccc(OC)c(S(=O)(=O)N2c3cc(F)ccc3CCC2C)c1 (stereo not drawn) ?
Jurkat viability: -4.3; SKBR3 24h inh: 80.3; Cdc25B block: -7.2; mHtt clearance: -52.5; DUSP1 inh: 2.7

What do the screens show for `CC(=O)Nc1ccc(N2C(C(C)=O)=NN(c3ccc(Cl)cc3)C2c2sccc2C)cc1` (stereo not drawn)?
mHtt clearance: -17.9

Results for O=C(Cc1ccccc1)NCC1CCCO1 (stereo not drawn) ?
mHtt clearance: -27.3

Results for Cc1ccc2nc(C(F)OC(F)(F)F)[nH]c2c1 (stereo not drawn) ?
Jurkat viability: -3.5; SKBR3 24h inh: 104.8; Cdc25B block: -0.7; mHtt clearance: 72.6*; DUSP1 inh: -0.7

What do the screens show for `CCOC(=O)c1[nH]c(C)c(C(=O)Nc2cc(Cl)ccc2C)c1C`?
Jurkat viability: 88.3*; Cdc25B block: 1.4; DUSP1 inh: 1.7

How did Cc1ccc2nc(C(O)C(O)c3nc4ccc(C)cc4[nH]3)[nH]c2c1 (stereo not drawn) do in these assays?
Cdc25B block: 5.4; DUSP1 inh: -2.5

Results for CCc1nnc(NC(=O)c2ccc3c(c2)C(=O)N(CC)C3=O)s1 ?
mHtt clearance: 50.7

How did Cn1c(=O)c2cc(S(=O)(=O)Nc3ccc4c(c3)OCO4)ccc2n(C)c1=O do in these assays?
Jurkat viability: 3.8; SKBR3 24h inh: 70.3; Cdc25B block: -2.8; mHtt clearance: -26.9; DUSP1 inh: -3.7

How did CCOC(=O)c1nc(S(C)(=O)=O)ncc1Cl do in these assays?
Jurkat viability: 100.3*; Cdc25B block: -11.7; DUSP1 inh: -8.4

Results for CC(C)C(=O)NC(c1ccco1)c1ccc2cccnc2c1O (stereo not drawn) ?
Jurkat viability: 90.1*; Cdc25B block: -8.9; DUSP1 inh: -9.8

What do the screens show for `Cc1cccc(N2CCN(C(=O)c3ccncc3)CC2)c1C`?
Jurkat viability: 60.0*; SKBR3 24h inh: 104.3; Cdc25B block: -0.1; mHtt clearance: -7.4; DUSP1 inh: 8.0

How did CCN(CC)c1ccc2cc(-c3nc4ccccc4[nH]3)c(=O)oc2c1 do in these assays?
Jurkat viability: 4.0; SKBR3 24h inh: 41.5*; Cdc25B block: -0.5; mHtt clearance: -10.7; DUSP1 inh: 2.8

Results for Cc1cc(O)ccc1Nc1nc2ccccc2nc1Nc1ccc(O)cc1C ?
Jurkat viability: -2.9; Cdc25B block: 10.9; DUSP1 inh: 17.5

What do the screens show for `CCOc1ccc(C2=Nn3c(nnc3-c3ccc(OC)cc3)SC2)cc1`?
Jurkat viability: 61.8*; SKBR3 24h inh: 75.6; Cdc25B block: 2.6; mHtt clearance: inconclusive; DUSP1 inh: -8.1

How did Cn1c(C(=O)NCCc2c[nH]c3ccccc23)cc2sccc21 do in these assays?
Jurkat viability: 61.5*; Cdc25B block: -16.1; DUSP1 inh: 3.6

How did CN(C(=S)Nc1ccc(F)cc1)C1(c2ccccc2Cl)CCCCC1=O (stereo not drawn) do in these assays?
mHtt clearance: -24.9

How did Cc1cc(/C=N/n2cnnc2)c(C)n1-c1cccc(Cl)c1 do in these assays?
Jurkat viability: -4.9; SKBR3 24h inh: 117.2; Cdc25B block: -2.1; DUSP1 inh: -5.8

Results for CCN(CC)c1ccc2cc(-c3nnc(-c4ccccc4)o3)c(=O)oc2c1 ?
mHtt clearance: -76.6

How did COCc1cc(C)nc(Nc2ccc(C)cc2C)c1C#N do in these assays?
Jurkat viability: -9.3; SKBR3 24h inh: 38.0*; Cdc25B block: -7.0; DUSP1 inh: -6.9

Results for Cc1cccc(NC(=O)CN(c2ccc(C(C)C)cc2)S(=O)(=O)c2c(C)nn(C)c2C)n1 ?
mHtt clearance: 0.2

Results for On1onc2c3cc(-c4ccccc4)nc3ccc21 ?
Jurkat viability: 98.4*; Cdc25B block: -15.6; mHtt clearance: inconclusive; DUSP1 inh: -7.2

Results for COc1ccccc1-c1nnc(Nc2nc3c(OC)cccc3s2)o1 ?
Jurkat viability: 86.7*; SKBR3 24h inh: 75.3; Cdc25B block: 7.5; DUSP1 inh: -1.8

How did Cc1nc(CSc2nc3[nH]ncc3c(=O)n2-c2ccccc2)cs1 do in these assays?
Jurkat viability: 6.2; Cdc25B block: -9.4; mHtt clearance: 17.0; DUSP1 inh: -9.1

What do the screens show for `CCC(=O)NC1(C(F)(F)F)C(=O)Nc2c1c(=O)n(C)c(=O)n2C` (stereo not drawn)?
Jurkat viability: 5.3; SKBR3 24h inh: 86.2; Cdc25B block: 60.2*; DUSP1 inh: 3.6

What do the screens show for `O=C(Cc1cccs1)NCC1CCCO1` (stereo not drawn)?
Jurkat viability: 6.7; SKBR3 24h inh: 34.9*; Cdc25B block: -29.2; mHtt clearance: 9.3; DUSP1 inh: -16.0

Results for O=C(NCc1ccccc1)c1noc2c1CCCC2 ?
Jurkat viability: 56.1*; SKBR3 24h inh: 94.8; Cdc25B block: -6.5; DUSP1 inh: 6.4

Results for CCc1nnc(NC(=O)CSc2nc3c(c(=O)n2CC)SC(C)C3)s1 (stereo not drawn) ?
Jurkat viability: 6.2; Cdc25B block: -6.1; DUSP1 inh: 12.7

What do the screens show for `COc1ccccc1N1CCN(C(=O)C2c3ccccc3Oc3ccccc32)CC1`?
Jurkat viability: 70.3*; SKBR3 24h inh: 78.9; Cdc25B block: -0.4; DUSP1 inh: -12.6

What do the screens show for `COc1cccc2sc(Nc3nnc(-c4ccccc4Cl)o3)nc12`?
Jurkat viability: 67.3*; Cdc25B block: 12.8; DUSP1 inh: 13.4
